Values without a mark were called inactive. Calls of active or inactive are those of the source.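 How the source made its calls, unless noted: active means inhibition above 50%; inactive means the rest.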
Experiment: antimalarial activity against Dd2 strain (AID 2302;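 active means growth inhibition above 50% at the single 2 µM test dose, taken to imply half-maximal potency below 2 µM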;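 further: 0% = DMSO untreated growth and 100% = chloroquine plus artemisinin killed control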)
Settings: P. falciparum Dd2 in RBCs, LDH growth readout, 72 h; at 2 µM; stronger effect = higher value

Q: With `COc1ccccc1C1CCN(C2CCC(NC(=O)/C=C/c3cc(F)cc(C(F)(F)F)c3)CC2)CC1` (stereo not given) as the molecule, how does the growth inhibition read?
A: 57% (active)

Q: For `Cc1ccc(Nc2nccc(NCC(O)c3cccc(F)c3)n2)cc1` (stereo not given), which growth inhibition is on record?
A: 26%

Q: Which growth inhibition does the source give for `Cc1cccc2[nH]c(-c3ccc(-c4cccc(CN5CCN(c6ccc(C#N)cn6)CC5)c4)s3)nc12` here?
A: 8%

Q: With `Cc1ccc(NC(=O)NC2CCN(CCCCCNC(=O)/C=C/c3ccc(Cl)c(Cl)c3)CC2)cc1` as the molecule, how does the growth inhibition read?
A: 19%

Q: Which growth inhibition does the source give for `NC(=Nc1nc(-c2ccccn2)cc2ccccc12)c1cccc(Cl)c1` here?
A: 99% (active)

Q: Which growth inhibition does the source give for `CCC1CN2CCc3c([nH]c4ccccc34)C2CC1CC1=NCCc2c1[nH]c1ccc(OC)cc21` (stereo not given) here?
A: 68% (active)

Q: With `Cn1c(N)c(C(=O)CSc2nnc(-c3cccs3)n2Cc2ccccc2)c(=O)n(C)c1=O` as the molecule, how does the growth inhibition read?
A: 68% (active)

Q: With `Cc1cc(NC(=O)c2coc3cc(F)c(N4C[C@@H](C)N(C)[C@@H](C)C4)cc23)cnc1-c1ccc(C#N)cc1` as the molecule, how does the growth inhibition read?
A: 71% (active)

Q: For `N#Cc1cccc(C(=O)Nc2ccc(-c3nc4ccccc4[nH]3)cc2)c1`, which growth inhibition is on record?
A: 38%

Q: For `Cc1ccc(C(=O)Cn2nc(-c3ccc(C)c(S(=O)(=O)N4CCCCC4)c3)ccc2=O)cc1`, which growth inhibition is on record?
A: 76% (active)

Q: Which growth inhibition does the source give for `COc1ccc2c(NN=C(C)c3ccccn3)cc(C)nc2c1` here?
A: 51% (active)

Q: With `CCCCCCCNCc1c(O)ccc2c(CNCCCCCCC)c(O)ccc12` as the molecule, how does the growth inhibition read?
A: 99% (active)

Q: Which growth inhibition does the source give for `CCOc1ccc(C(C)NC(=O)C2COc3ccccc3O2)cc1OCC` (stereo not given) here?
A: 100% (active)

Q: With `Cc1nc(C)c(CC(=O)Nc2ccc(-c3cccc(-c4nc5ccc(C(F)(F)F)cc5[nH]4)c3)cc2)s1` as the molecule, how does the growth inhibition read?
A: 4%

Q: For `O=S(=O)(Nc1cc2c(cc1OCCCN1CCCCC1)CCNCC2)c1ccc(-c2ccc(Cl)cc2)cc1`, which growth inhibition is on record?
A: 19%

Q: For `Cc1ccccc1C1CCN(C2CCC(NC(=O)c3ccc(-c4ccccn4)s3)CC2)CC1` (stereo not given), which growth inhibition is on record?
A: 17%

Q: With `COc1ccc2nccc([C@@H](O)CN3CCC(NC(=O)Cn4nc(-c5ccc(C(F)(F)F)cc5)ccc4=O)CC3)c2c1` as the molecule, how does the growth inhibition read?
A: 90% (active)

Q: With `CS(=O)(=O)c1ccc(OCCCN(Cc2ccccc2C(F)(F)F)c2ccc(C#N)c(C(F)(F)F)c2)cc1` as the molecule, how does the growth inhibition read?
A: 76% (active)

Q: Which growth inhibition does the source give for `Cc1cc(=O)c(C2CCC(c3ccc(Cl)cc3)CC2)c(C)[nH]1` (stereo not given) here?
A: 70% (active)

Q: With `COc1cc(-c2cnc(N)c(-c3nc4ccccc4[nH]3)c2)cc(OC)c1OC` as the molecule, how does the growth inhibition read?
A: 57% (active)

Q: Which growth inhibition does the source give for `CC1(C)N=C(N)N=C(N)N1OCCOc1ccc2ccccc2c1` here?
A: 96% (active)

Q: With `O=C(Nc1ccc(OC2CCN(Cc3ccccc3)CC2)c(Cl)c1)c1cccs1` as the molecule, how does the growth inhibition read?
A: 95% (active)

Q: With `CC(=O)c1ccc(NC(=O)C2c3ccccc3C(=O)N(CC(C)C)C2c2cccs2)cc1` (stereo not given) as the molecule, how does the growth inhibition read?
A: 51% (active)

Q: With `COc1ccc2ncc(F)c(CCN3CCC(NCc4cnc5c(c4)NC(=O)CS5)CC3)c2c1` as the molecule, how does the growth inhibition read?
A: 16%

Q: For `O=C(Nc1nc(-c2ccccn2)cc2ccccc12)c1cccc(Cl)c1`, which growth inhibition is on record?
A: 72% (active)

Q: Which growth inhibition does the source give for `CN1CCCN(Cc2cccc(-c3cccc(NC(=O)c4cccc(C#N)c4)c3)c2)CC1` here?
A: 33%

Q: With `OC1(Cc2ccccc2)CCN(Cc2cccc(-c3c[nH]c4nc(NC5CCCC5)ncc34)c2)CC1` as the molecule, how does the growth inhibition read?
A: 35%

Q: With `N#Cc1ccc(NC(=O)N2CCCN(CCCCCNC(=O)/C=C/c3ccc(Cl)c(Cl)c3)CC2)cc1` as the molecule, how does the growth inhibition read?
A: 4%

Q: With `Nc1ncc(-c2ccc(Cl)c(Cl)c2)c(N)n1` as the molecule, how does the growth inhibition read?
A: -2%

Q: Which growth inhibition does the source give for `O=C(c1ccc(O)c(-c2cc(Cl)cc(Cl)c2)c1)N(CCO)CCO` here?
A: 62% (active)

Q: Which growth inhibition does the source give for `CC(=O)Nc1cccc(CNCc2ccc(-c3cnc(N4CCCC(C)(C)C4)nc3)cc2)c1` here?
A: 75% (active)

Q: Which growth inhibition does the source give for `Cc1ccc(/C=C/C(=O)NC2CCC(N3CCC(c4ccccc4C)CC3)CC2)cc1C` (stereo not given) here?
A: 43%

Q: Which growth inhibition does the source give for `COc1ccc(OCCCON2C(N)=NC(N)=NC2(C)C)cc1` here?
A: 94% (active)

Q: Which growth inhibition does the source give for `O=C(NCc1cccc(Cl)c1)c1ccc(CNC2CCN(Cc3ccccc3)CC2)cc1` here?
A: 50% (active)

Q: For `CN(C)CCOc1ccc(-c2cc(-c3ccc(Cl)c(O)c3)c(-c3ccncc3)[nH]2)cc1`, which growth inhibition is on record?
A: 92% (active)

Q: For `Fc1ccc2nc(-c3ccc(-c4ccc(CN5CCCCC5)cc4)s3)[nH]c2c1`, which growth inhibition is on record?
A: 100% (active)

Q: With `Cc1cc(N2CCC(NS(=O)(=O)c3cccc4cccnc34)CC2)nc(Nc2cccc(C#N)c2)n1` as the molecule, how does the growth inhibition read?
A: 87% (active)

Q: For `Cc1cc(NC(=O)c2cccs2)ccc1OC1CCN(Cc2ccccc2)C1` (stereo not given), which growth inhibition is on record?
A: 87% (active)

Q: With `Oc1ccc2[nH]c(-c3ccc(F)cc3F)nc2c1CN1CCC(O)(c2ccccc2)CC1` as the molecule, how does the growth inhibition read?
A: 70% (active)

Q: Which growth inhibition does the source give for `COc1cccc(NC(=O)[C@H](C(C)C)n2c(=O)[nH]c3ccccc3c2=O)c1` here?
A: 100% (active)

Experiment: human hepatoma cell viability loss – ATP luminescence, cytotoxicity control for P. falciparum antimalarial project, primary screen (AID 2303);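 further: 0% = DMSO wells and 100% = digitonin-killed cells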
Settings: HepG2 viability, 24-48 h, at 10 µM, stronger effect = higher value

Q: With `COc1ccccc1C1CCN(C2CCC(NC(=O)/C=C/c3cc(F)cc(C(F)(F)F)c3)CC2)CC1` (stereo not given) as the molecule, how does the inhibition read?
A: 92% (active)

Q: For `Cc1ccc(Nc2nccc(NCC(O)c3cccc(F)c3)n2)cc1` (stereo not given), which inhibition is on record?
A: 24%

Q: For `Cc1cccc2[nH]c(-c3ccc(-c4cccc(CN5CCN(c6ccc(C#N)cn6)CC5)c4)s3)nc12`, which inhibition is on record?
A: 37%

Q: With `Cc1ccc(NC(=O)NC2CCN(CCCCCNC(=O)/C=C/c3ccc(Cl)c(Cl)c3)CC2)cc1` as the molecule, how does the inhibition read?
A: 41%

Q: For `NC(=Nc1nc(-c2ccccn2)cc2ccccc12)c1cccc(Cl)c1`, which inhibition is on record?
A: 54% (active)

Q: Which inhibition does the source give for `CCC1CN2CCc3c([nH]c4ccccc34)C2CC1CC1=NCCc2c1[nH]c1ccc(OC)cc21` (stereo not given) here?
A: 99% (active)

Q: With `Cn1c(N)c(C(=O)CSc2nnc(-c3cccs3)n2Cc2ccccc2)c(=O)n(C)c1=O` as the molecule, how does the inhibition read?
A: -13%

Q: Which inhibition does the source give for `Cc1cc(NC(=O)c2coc3cc(F)c(N4C[C@@H](C)N(C)[C@@H](C)C4)cc23)cnc1-c1ccc(C#N)cc1` here?
A: 35%

Q: For `N#Cc1cccc(C(=O)Nc2ccc(-c3nc4ccccc4[nH]3)cc2)c1`, which inhibition is on record?
A: 33%

Q: Which inhibition does the source give for `Cc1ccc(C(=O)Cn2nc(-c3ccc(C)c(S(=O)(=O)N4CCCCC4)c3)ccc2=O)cc1` here?
A: 6%

Q: Which inhibition does the source give for `COc1ccc2c(NN=C(C)c3ccccn3)cc(C)nc2c1` here?
A: 33%

Q: Which inhibition does the source give for `CCCCCCCNCc1c(O)ccc2c(CNCCCCCCC)c(O)ccc12` here?
A: 29%

Q: For `CCOc1ccc(C(C)NC(=O)C2COc3ccccc3O2)cc1OCC` (stereo not given), which inhibition is on record?
A: -4%

Q: With `Cc1nc(C)c(CC(=O)Nc2ccc(-c3cccc(-c4nc5ccc(C(F)(F)F)cc5[nH]4)c3)cc2)s1` as the molecule, how does the inhibition read?
A: 67% (active)

Q: For `O=S(=O)(Nc1cc2c(cc1OCCCN1CCCCC1)CCNCC2)c1ccc(-c2ccc(Cl)cc2)cc1`, which inhibition is on record?
A: 77% (active)

Q: With `Cc1ccccc1C1CCN(C2CCC(NC(=O)c3ccc(-c4ccccn4)s3)CC2)CC1` (stereo not given) as the molecule, how does the inhibition read?
A: 32%

Q: With `COc1ccc2nccc([C@@H](O)CN3CCC(NC(=O)Cn4nc(-c5ccc(C(F)(F)F)cc5)ccc4=O)CC3)c2c1` as the molecule, how does the inhibition read?
A: 12%

Q: Which inhibition does the source give for `CS(=O)(=O)c1ccc(OCCCN(Cc2ccccc2C(F)(F)F)c2ccc(C#N)c(C(F)(F)F)c2)cc1` here?
A: 4%

Q: With `Cc1cc(=O)c(C2CCC(c3ccc(Cl)cc3)CC2)c(C)[nH]1` (stereo not given) as the molecule, how does the inhibition read?
A: -13%

Q: For `COc1cc(-c2cnc(N)c(-c3nc4ccccc4[nH]3)c2)cc(OC)c1OC`, which inhibition is on record?
A: 59% (active)

Q: For `CC1(C)N=C(N)N=C(N)N1OCCOc1ccc2ccccc2c1`, which inhibition is on record?
A: 70% (active)

Q: With `O=C(Nc1ccc(OC2CCN(Cc3ccccc3)CC2)c(Cl)c1)c1cccs1` as the molecule, how does the inhibition read?
A: 2%

Q: Which inhibition does the source give for `CC(=O)c1ccc(NC(=O)C2c3ccccc3C(=O)N(CC(C)C)C2c2cccs2)cc1` (stereo not given) here?
A: 13%

Q: For `COc1ccc2ncc(F)c(CCN3CCC(NCc4cnc5c(c4)NC(=O)CS5)CC3)c2c1`, which inhibition is on record?
A: 16%

Q: With `O=C(Nc1nc(-c2ccccn2)cc2ccccc12)c1cccc(Cl)c1` as the molecule, how does the inhibition read?
A: 59% (active)

Q: With `CN1CCCN(Cc2cccc(-c3cccc(NC(=O)c4cccc(C#N)c4)c3)c2)CC1` as the molecule, how does the inhibition read?
A: 18%

Q: For `OC1(Cc2ccccc2)CCN(Cc2cccc(-c3c[nH]c4nc(NC5CCCC5)ncc34)c2)CC1`, which inhibition is on record?
A: 45%

Q: For `N#Cc1ccc(NC(=O)N2CCCN(CCCCCNC(=O)/C=C/c3ccc(Cl)c(Cl)c3)CC2)cc1`, which inhibition is on record?
A: 32%

Q: With `Nc1ncc(-c2ccc(Cl)c(Cl)c2)c(N)n1` as the molecule, how does the inhibition read?
A: 65% (active)

Q: With `O=C(c1ccc(O)c(-c2cc(Cl)cc(Cl)c2)c1)N(CCO)CCO` as the molecule, how does the inhibition read?
A: 1%

Q: For `CC(=O)Nc1cccc(CNCc2ccc(-c3cnc(N4CCCC(C)(C)C4)nc3)cc2)c1`, which inhibition is on record?
A: 10%

Q: With `Cc1ccc(/C=C/C(=O)NC2CCC(N3CCC(c4ccccc4C)CC3)CC2)cc1C` (stereo not given) as the molecule, how does the inhibition read?
A: 12%

Q: For `COc1ccc(OCCCON2C(N)=NC(N)=NC2(C)C)cc1`, which inhibition is on record?
A: 55% (active)

Q: With `O=C(NCc1cccc(Cl)c1)c1ccc(CNC2CCN(Cc3ccccc3)CC2)cc1` as the molecule, how does the inhibition read?
A: 13%

Q: With `CN(C)CCOc1ccc(-c2cc(-c3ccc(Cl)c(O)c3)c(-c3ccncc3)[nH]2)cc1` as the molecule, how does the inhibition read?
A: 54% (active)

Q: For `Fc1ccc2nc(-c3ccc(-c4ccc(CN5CCCCC5)cc4)s3)[nH]c2c1`, which inhibition is on record?
A: 42%

Q: Which inhibition does the source give for `Cc1cc(N2CCC(NS(=O)(=O)c3cccc4cccnc34)CC2)nc(Nc2cccc(C#N)c2)n1` here?
A: 12%

Q: With `Cc1cc(NC(=O)c2cccs2)ccc1OC1CCN(Cc2ccccc2)C1` (stereo not given) as the molecule, how does the inhibition read?
A: 7%

Q: Which inhibition does the source give for `Oc1ccc2[nH]c(-c3ccc(F)cc3F)nc2c1CN1CCC(O)(c2ccccc2)CC1` here?
A: 16%

Q: With `COc1cccc(NC(=O)[C@H](C(C)C)n2c(=O)[nH]c3ccccc3c2=O)c1` as the molecule, how does the inhibition read?
A: -1%

— PubChem BioAssay
